Several values for one entry are separate records, joined by “and”; a condition that tells them apart may be missing. Equal values may be shown once. Hit rate of the full screen: of about 350,000 compounds, about 1,200 (0.34%) were called active. About 3% were inconclusive and are not listed. The call rests on the fitted dose curve; in most records, active means well fitted inhibition curve with a large enough effect; inconclusive means small, poorly fitted or top-dose-only effect; inactive means no such curve, though single readings can be large or run the other way. Shown is part of a subset that was picked to be rich in actives. Some compounds were tested as several samples or in several runs, with calls that do not always agree.
biological target: DNA repair nuclease/redox regulator APEX1 (Homo sapiens) (UniProt P27695); assay: qHTS Assay for Inhibitors of the Human Apurinic/apyrimidinic Endonuclease 1 (APE1); conditions: recombinant APE1, TAMRA/BHQ-2 abasic DNA cleavage fluorescence; series mostly up to 65.8 µM; activity change, negative = inhibition: at the top concentration; further: nearly all actives have a fitted effect of over 55% in size;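 on activity change, negative = inhibition: plate controls were vehicle for no effect and reference inhibitor for full effect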
Text: The apurinic/apyrimidinic endonuclease APE1 is the primary mammalian enzyme responsible for the removal of abasic (or AP) sites in DNA and functions centrally in the base excision DNA repair (BER) pathway. […] Thus, targeting APE1 could improve the efficacy of current treatment paradigms by promoting selective sensitization or protection of diseased and normal cells, respectively.
Inhibition of APE1 activity was screened by utilizing double-stranded short substrate containing tetrahydrofuran (THF) abasic site labeled with rhodamine-type fluorophore (TAMRA) at the 5'-end and with non-fluorescent Black Hole Quencher-2 (BHQ-2) at the opposing 3'-end. An increase in the fluorescence intensity due to incision of the abasic site by APE1 was used to measure the enzyme activity.
NIH Chemical Genomics Center [NCGC]
NIH Molecular Libraries Probe Centers Network [MLPCN]
Assay Provider: David M. Wilson, III, National Institute on Aging, NIH
Three uL of enzyme solution (0.75 nM APE1 final concentration) was dispensed to 1536-well Greiner black solid bottom plates. […] The plates were incubated for 15 min at room temperature, and then 1 uL of substrate solution (50 nM final concentration of TAMRA/BHQ-2) was added to start the reaction. The plates were immediately transferred into ViewLux High-throughput CCD imager (Perkin-Elmer) in order to measure the reaction progress in kinetic mode (three reads every 60 seconds) using 525 nm excitation and 598 nm emission fluorescence protocol. The fluorescence intensity difference between the third and the first time points was used to compute reaction progress. Results were normalized to buffer only columns and NSC13755 positive controls and negative control DMSO treated wells.
Potency means the concentration at half of the fitted maximal effect.

Sequence of DNA repair nuclease/redox regulator APEX1 (Homo sapiens) (P27695 whole entry, looked up): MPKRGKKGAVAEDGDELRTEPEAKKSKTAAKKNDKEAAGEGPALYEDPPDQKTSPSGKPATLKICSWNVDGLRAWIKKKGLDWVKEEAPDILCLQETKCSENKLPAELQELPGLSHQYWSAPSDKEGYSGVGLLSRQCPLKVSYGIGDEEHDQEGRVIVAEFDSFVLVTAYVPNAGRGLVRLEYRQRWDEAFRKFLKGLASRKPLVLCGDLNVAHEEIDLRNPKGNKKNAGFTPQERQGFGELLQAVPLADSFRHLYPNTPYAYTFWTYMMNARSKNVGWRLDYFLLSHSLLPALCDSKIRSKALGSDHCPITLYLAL

SMILES	Potency	activity change, negative = inhibition
CCN(CC)c1nc(C)cc(OP(=S)(OC)OC)n1	–	-3.65% (inactive)
C[C@]12CC[C@@H]3C(=CCc4cc(O)ccc43)[C@@H]1CCC2=O	–	3.5% [at 21 µM] (inactive)
CC(C)(C)C(O)(CCc1ccc(Cl)cc1)Cn1cncn1 (stereo not given)	–	1.98% (inactive)
CN(C)C1C(=O)C(C(N)=O)=C(O)[C@@]2(O)C(=O)C3=C(O)c4c(O)cccc4[C@@](C)(O)C3C[C@@H]12 (stereo not given in full)	–	-13.5% (inactive)
CCC12CCN(CCc3ccccc3)CC1Oc1c(O)cccc12 (stereo not given)	–	15% (inactive)
Cc1nc(SCC(=O)NC2CCCC2)[nH]c(=O)c1C	–	63.8% [at 12.4 µM] (inactive)
COc1ccc(N2C(=O)/C(=C/c3ccco3)C(=O)NC2=S)cc1	0.67 µM (active)	–
CC(Cl)Cl	–	23.6% (inactive)
NCCCCC(N)C(=O)O (stereo not given)	–	13.8% (inactive)
O=C(OCC1O[C@@H](OC(=O)c2cc(O)c(O)c(O)c2)[C@@H](OC(=O)c2cc(O)c(O)c(O)c2)[C@@H](OC(=O)c2cc(O)c(O)c(O)c2)[C@@H]1OC(=O)c1cc(O)c(O)c(O)c1)c1cc(O)c(O)c(O)c1 (stereo not given in full)	0.0112 µM (active)	–
CCOc1cc(N2CCOCC2)c(OCC)cc1NC(=O)C1=NN(c2cccc(C)c2)C(=O)CC1	–	16.6% (inactive)
CCCCC#N	–	9.97% (inactive)
CC(CCn1cccn1)NC(=O)CCc1nnc(CCc2ccccc2)o1 (stereo not given)	–	15.7% (inactive)
C=CC#N	–	3.46% (inactive)
CC(C)(c1ccccc1)c1ccc(O)cc1	–	-2.65% (inactive)
CC(=O)[O][Sn]([c]1ccccc1)([c]1ccccc1)[c]1ccccc1	–	-9.07% (inactive)
CC[N+](C)(CC)CCC[n+]1c(-c2ccccc2)c2cc(N)ccc2c2ccc(N)cc21	2.12 µM (active)	–
Clc1ccccc1	–	0.279% (inactive)

SMILES	Potency	activity change, negative = inhibition
CC(C)CC(C)Nc1ccc(Nc2ccccc2)cc1 (stereo not given)	–	1.5% (inactive)
CCCCCCCCCCCCN=C(N)N	–	-1.22% (inactive)
Cc1ccnc(-n2c(C)cc(/C=C3\C(=O)NC(=S)N(C)C3=O)c2C)c1	–	0.699% (inactive)
N#Cc1cc(Br)c(O)c(Br)c1	–	2.28% (inactive)
C=CCOC(=O)c1ccccc1C(=O)OCC=C	inactive	–
N#CC(C#N)=Cc1cc(O)c(O)c([N+](=O)[O-])c1	5.62 µM (active)	–
CC(C)COC(=O)n1c(=O)oc2ccc(S(=O)(=O)N3CCCCC3)cc21	–	14.5% (inactive)
CC(C)Nc1nc(Cl)nc(NC(C)C)n1	inactive and 22.4 µM (active)	–
N#CCCCl	inactive	–
C[C@H]1C/C=C/[C@@H]2[C@@H]3O[C@]3(C)[C@@H](C)[C@H]3[C@H](Cc4ccccc4)NC(=O)[C@]32OC(=O)O/C=C/[C@](C)(O)C1=O	–	13.1% (inactive)
Cc1cc(-c2n[nH]c(=S)n2-c2ccc(C)c(C)c2)no1	–	9.88% (inactive)
CC(=O)c1ccc(-c2ccc(Cn3c(C)nc4cc(N)c(C)nc43)cc2)cc1	–	7.33% (inactive)
CCc1ccc(C2C(C#N)=C(N)Oc3n[nH]c(CC(=O)OC)c32)cc1 (stereo not given)	–	16.6% (inactive)
O=c1cc(-c2ccc(O)cc2)oc2c([C@@H]3O[C@H](CO)[C@@H](O)[C@H](O)[C@H]3O)c(O)cc(O)c12	8.91 µM (active)	–
ClC(Cl)=C(Cl)C(Cl)=C(Cl)Cl	–	-1.33% (inactive)
Cc1c(C(=O)O)cccc1-n1c(C)cc(/C=C2\C(=O)NC(=O)N(c3ccc4c(c3)OCO4)C2=O)c1C	14.1 µM (active)	–
ClCCBr	–	5.56% (inactive)

Source: PubChem BioAssay AID2517 (National Center for Advancing Translational Sciences (NCATS), 2010)
